Gal4-VP16 FLuc = counter-screen for ROR gamma inhibitors: Gal4-VP16 reporter; Drosophila S2 Gal4-VP16 UAS-luciferase, luminescence, 20 h; Potency, µM (highest dose often 53.6 µM), most hits filed as inhibitors; 3.5% of 310,000 active; AID 2546;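 further: Gal4-VP16 expression switched on by copper sulfate through the metallothionein promoter; nearly all actives have a fitted effect of over 50% in size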
RORgamma inh = blocks mouse ROR gamma transcriptional activity | Drosophila S2 Gal4-RORgamma UAS-luciferase reporter, 20 h | Potency, µM (top dose mostly 53.6 µM), most hits filed as inhibitors | 5.4% of 310,000 active; further: nearly all actives have a fitted effect of over 60% in size
Target sequence (P51450 whole entry, looked up, the tested form may be a part): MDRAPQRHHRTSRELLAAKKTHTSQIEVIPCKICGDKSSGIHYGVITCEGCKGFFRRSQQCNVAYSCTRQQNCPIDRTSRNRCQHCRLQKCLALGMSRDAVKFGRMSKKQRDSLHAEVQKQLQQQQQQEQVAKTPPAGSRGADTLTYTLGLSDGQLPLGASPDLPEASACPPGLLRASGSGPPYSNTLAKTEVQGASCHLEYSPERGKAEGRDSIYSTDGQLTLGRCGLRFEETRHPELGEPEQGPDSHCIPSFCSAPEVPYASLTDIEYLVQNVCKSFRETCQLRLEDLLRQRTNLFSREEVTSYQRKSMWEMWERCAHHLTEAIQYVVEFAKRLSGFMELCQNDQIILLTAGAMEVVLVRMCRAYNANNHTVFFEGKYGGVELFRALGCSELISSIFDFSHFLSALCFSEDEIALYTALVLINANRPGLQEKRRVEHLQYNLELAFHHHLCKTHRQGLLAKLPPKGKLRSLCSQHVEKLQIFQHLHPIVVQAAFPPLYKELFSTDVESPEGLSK
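Compounds are pin-transferred onto Drosophila Schneider cells expressing a copper-inducible Gal4–ROR gamma transactivation domain fusion. After 1 hr, copper sulfate is added to 700 uM final; luciferase is read 20 hr later.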
TDP1 block = TDP1 (human) enzyme inhibition; Q9NUW8; recombinant TDP1, AlphaScreen DNA substrate cleavage; Potency, µM (doses to about 130 µM), usual class: inhibitors; 0.28% of 350,000 active; AID 485290; further: nearly all actives have a fitted effect of over 40% in size
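Recombinant human Tdp1 (E. coli-expressed, 1 nM final) preincubated with compounds 15 min at room temperature, then 5'-biotin/3'-phosphotyrosine-FITC DNA substrate (15 nM final) added for 5 min. AlphaScreen beads (10 ug/ml final) added 10 min; cleavage lowers signal.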
TDP1 cell noCPT = qHTS for Inhibitors of human tyrosyl-DNA phosphodiesterase 1 (TDP1): qHTS in cells in absence of CPT; DT40 Tdp1-/- hTDP1 cells, no CPT, ATP luminescence, 48 h; Potency, µM (series often up to 46.2 µM), most hits filed as inhibitors; 15% of 420,000 active; further: nearly all actives have a fitted effect of over 55% in size
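Cells were dispensed at 400 per well, compounds added by pin tool, plates incubated ≥48 hr at 37 °C, then CellTiter-Glo added for 30 min at room temperature before luminescence reading. Line: DT40 Tdp1-/- complemented with hTDP1; camptothecin omitted.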
DT40 TDP1 CPT = growth inhibition of DT40 Tdp1-/-;hTDP1 cells with camptothecin (screen for TDP1 inhibitors). chicken DT40 Tdp1-/-;hTDP1 cells + 20 nM CPT, ATP luminescence, 48 h. Potency, µM (series often up to 46.2 µM), actives largely listed as inhibitors. 12% of 420,000 active. AID 686979; further: nearly all actives have a fitted effect of over 55% in size
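Chicken DT40 Tdp1-/- cells complemented with human TDP1, 400 cells/well, exposed to compounds plus 20 nM camptothecin for at least 48 h at 37 C; viability read as ATP content by CellTiter-Glo luminescence.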
A number is an active result; [ ] = dose if it differs, or a comment. Shown are actives, neighbours in structure and some others; about 19% of the full set was active somewhere. The call rests on the fitted dose curve; in most records, active means well fitted curve in the direction sought with a large enough effect; inconclusive means small, poorly fitted or top-dose-only effect, or another doubt; inactive means no such curve, though single readings can be large; an effect the other way counts as inactive or inconclusive.

Results for C/C(=N\Nc1ncc(Cl)cc1Cl)c1ccc(N2CCOCC2)cc1 ?
Gal4-VP16 FLuc: inconclusive; RORgamma inh: 5.01µM; TDP1 block: inactive; TDP1 cell noCPT: inconclusive; DT40 TDP1 CPT: inconclusive

How did O=C(COC(=O)CCc1c[nH]c2ccccc12)Nc1cc([N+](=O)[O-])ccc1Cl do in these assays?
Gal4-VP16 FLuc: inactive; RORgamma inh: inactive; TDP1 block: inactive; TDP1 cell noCPT: inactive; DT40 TDP1 CPT: inactive

How did c1cnn2c(-c3ccc4c(c3)CCO4)cnc2c1 do in these assays?
TDP1 cell noCPT: 9.2µM; DT40 TDP1 CPT: 10µM

What do the screens show for `Cc1sc(-n2cccc2)c(C(=O)O)c1C`?
Gal4-VP16 FLuc: inactive; RORgamma inh: inactive; TDP1 block: inactive; TDP1 cell noCPT: inactive; DT40 TDP1 CPT: inactive

Results for O=C1c2ccccc2C(c2nnnn2-c2ccc3c(c2)OCCO3)N1Cc1cccc(F)c1 (configuration not stated) ?
TDP1 cell noCPT: 16.4µM; DT40 TDP1 CPT: inconclusive

What do the screens show for `O=C(c1ccccc1)c1ccc2n1CCC2C(=O)O` (configuration not stated)?
Gal4-VP16 FLuc: inactive; RORgamma inh: inactive; TDP1 block: inactive; TDP1 cell noCPT: inactive; DT40 TDP1 CPT: inactive

How did CCNc1nc(NC(C)CC)nc(Oc2ccc(OCC)nn2)n1 (configuration not stated) do in these assays?
Gal4-VP16 FLuc: inactive; RORgamma inh: inactive; TDP1 block: inactive; TDP1 cell noCPT: 9.2µM; DT40 TDP1 CPT: 10.3µM

What do the screens show for `Cn1c(CSCc2ccc(Cl)cc2)nnc1SCC(=O)Nc1nccs1`?
Gal4-VP16 FLuc: inactive; RORgamma inh: inactive; TDP1 block: inactive; TDP1 cell noCPT: inconclusive; DT40 TDP1 CPT: inconclusive

Results for CN1CCN(CC(=O)c2cc(C(C)(C)C)c(O)c(C(C)(C)C)c2)CC1 ?
Gal4-VP16 FLuc: inactive; RORgamma inh: inactive[1.91 µM]; TDP1 cell noCPT: inactive; DT40 TDP1 CPT: inconclusive

What do the screens show for `COCCNc1cc(C)nc2c(-c3ccccc3OC)c(C)nn12`?
Gal4-VP16 FLuc: inactive; RORgamma inh: inactive; TDP1 block: inactive; TDP1 cell noCPT: inactive; DT40 TDP1 CPT: inactive

Results for COc1ccc2[nH]cc(CCNc3nc(-c4ccoc4)nc4ccccc34)c2c1 ?
Gal4-VP16 FLuc: inactive; RORgamma inh: inactive; TDP1 block: inactive; TDP1 cell noCPT: inconclusive; DT40 TDP1 CPT: inconclusive

How did COc1ccc(Cl)cc1S(=O)(=O)N1CCCC(C(=O)NCc2ccncc2)C1 (configuration not stated) do in these assays?
TDP1 block: inactive; TDP1 cell noCPT: inactive; DT40 TDP1 CPT: inactive

Results for COC(=O)c1c(SCC(=O)Nc2ccccc2C(F)(F)F)[nH]c2ccc(Cl)cc2c1=O ?
TDP1 block: inactive; TDP1 cell noCPT: 29µM; DT40 TDP1 CPT: 21µM

Results for OCCNc1nc2nonc2nc1NCCO ?
Gal4-VP16 FLuc: inactive; RORgamma inh: inactive; TDP1 block: inactive; TDP1 cell noCPT: inactive; DT40 TDP1 CPT: inactive

What do the screens show for `Cc1cc(C)c(/C=C/c2onc(C)c2S(=O)(=O)N2CCC(C(=O)Nc3ccc(Cl)c(C(F)(F)F)c3)CC2)c(C)c1`?
TDP1 block: inactive; TDP1 cell noCPT: 5.8µM; DT40 TDP1 CPT: 4.11µM

Results for Cc1cc(C)c(NC(=O)CSc2nc(COc3ccccc3)nc3ccccc23)c(C)c1 ?
Gal4-VP16 FLuc: 16µM; RORgamma inh: inconclusive; TDP1 block: inactive; TDP1 cell noCPT: 18µM; DT40 TDP1 CPT: 23µM

What do the screens show for `O=C(Nc1ccc(-c2nc3ccccc3c(=O)o2)cc1)c1ccco1`?
Gal4-VP16 FLuc: inactive; RORgamma inh: inactive; TDP1 block: inactive; TDP1 cell noCPT: inactive; DT40 TDP1 CPT: inactive

How did CCOC(=O)c1cnn(-c2ccc(NS(=O)(=O)c3ccc(Cl)cc3)cc2)c1C(F)(F)F do in these assays?
Gal4-VP16 FLuc: inactive; RORgamma inh: inconclusive; TDP1 block: inactive; TDP1 cell noCPT: inconclusive; DT40 TDP1 CPT: inconclusive

How did CCn1c(SCC(=O)N/N=C/C(C)=C/c2ccco2)nnc1-c1ccccc1 do in these assays?
Gal4-VP16 FLuc: inactive; RORgamma inh: inactive; TDP1 cell noCPT: inconclusive; DT40 TDP1 CPT: inactive

What do the screens show for `CC1CCc2c(sc(NC(=O)CSc3ncn[nH]3)c2C#N)C1` (configuration not stated)?
Gal4-VP16 FLuc: 0.079µM; RORgamma inh: 0.32µM; TDP1 cell noCPT: 23µM; DT40 TDP1 CPT: inconclusive

Results for S=c1[nH]nc(C23CC4CC(CC(C4)C2)C3)n1Cc1ccco1 ?
Gal4-VP16 FLuc: 11.2µM; RORgamma inh: 1.26µM; TDP1 block: inactive; TDP1 cell noCPT: inconclusive; DT40 TDP1 CPT: inconclusive

What do the screens show for `CN(C)CCNC(=O)c1cccc(-c2cnc3c(NC=O)cc(-c4ccccc4F)cn23)c1`?
TDP1 cell noCPT: 21µM; DT40 TDP1 CPT: inconclusive

How did CCCc1[nH][nH]c(=O)c1C(c1cccc(Cl)c1)C(C#N)C#N (configuration not stated) do in these assays?
Gal4-VP16 FLuc: inactive; RORgamma inh: inactive; TDP1 block: inactive; TDP1 cell noCPT: inconclusive; DT40 TDP1 CPT: inconclusive

How did CC1CN(C(=O)COC(=O)CSc2ccc([N+](=O)[O-])cc2)CC(C)O1 (configuration not stated) do in these assays?
TDP1 block: inactive; TDP1 cell noCPT: inactive; DT40 TDP1 CPT: inactive

How did O=c1c2ccccc2nc2c3ccccc3c(NCc3ccccn3)nn12 do in these assays?
Gal4-VP16 FLuc: inactive; RORgamma inh: inactive; TDP1 block: inactive; TDP1 cell noCPT: 14.6µM; DT40 TDP1 CPT: inconclusive

How did COc1ccc(N2CC(O)=C(c3nc(-c4ccc(Br)cc4)cs3)C2=N)cc1 do in these assays?
Gal4-VP16 FLuc: inactive; RORgamma inh: inactive; TDP1 block: inactive; TDP1 cell noCPT: inconclusive; DT40 TDP1 CPT: inconclusive

How did CC(=O)N1CCc2cc(S(=O)(=O)NCCC(=O)N3CCN(Cc4ccccc4)CC3)ccc21 do in these assays?
Gal4-VP16 FLuc: inactive; RORgamma inh: inactive; TDP1 block: inactive; TDP1 cell noCPT: 21µM; DT40 TDP1 CPT: inconclusive

How did CCCCNC(=O)CSc1nc2cc(OC)c(OC)cc2c(=O)n1Cc1ccc(OC)cc1 do in these assays?
Gal4-VP16 FLuc: inactive; RORgamma inh: inactive; TDP1 block: inactive; TDP1 cell noCPT: inconclusive; DT40 TDP1 CPT: inactive

How did COc1ccc(-c2nnc(SCC(=O)c3cc(C)n(Cc4cccs4)c3C)o2)cc1 do in these assays?
Gal4-VP16 FLuc: inactive; RORgamma inh: inactive; TDP1 block: inactive; TDP1 cell noCPT: inactive; DT40 TDP1 CPT: inactive

How did COc1ccc2c(CC#N)c[nH]c2c1 do in these assays?
Gal4-VP16 FLuc: inactive; RORgamma inh: inactive; TDP1 block: inactive; TDP1 cell noCPT: inactive; DT40 TDP1 CPT: inactive

How did Cc1cc(CC(C)C)n(-c2nc3ccccc3c(=O)n2OCC(N)=O)n1 do in these assays?
Gal4-VP16 FLuc: 5.6µM; RORgamma inh: 2.2µM; TDP1 block: inactive; TDP1 cell noCPT: inconclusive; DT40 TDP1 CPT: inconclusive

How did Cc1ccc(NNC(=O)c2ccno2)cc1Cl do in these assays?
Gal4-VP16 FLuc: inactive; RORgamma inh: inactive; TDP1 block: inactive; TDP1 cell noCPT: 10µM; DT40 TDP1 CPT: inconclusive

Bioassay records from PubChem.
